Sfp PPTase inh = inhibitors of Bacillus subtilis Sfp phosphopantetheinyl transferase; Q9F4F7; Biochemical Sfp PPTase activity, qHTS; Potency, µM, without a hit: largest response in the series, negative = inhibition, hits mostly inhibitors; 310,000 compounds, 3.5% hits; AID 1490;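 further: the enzyme is Sfp with the accession as filed and its product quenches rhodamine fluorescence; 0% = enzyme reaction without inhibitor and -100% = no enzyme wells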
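Fluorescence-quenching assay with 15 nM Sfp, 5 uM rhodamine-CoA and 12.5 uM BHQ-2-labelled ybbR peptide in pH 7.6 Hepes/MgCl2 buffer. Enzyme was pre-incubated with compound for 15 min at room temperature. Rate was taken from the 30-min fluorescence change (525/598 nm).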
RORg inh = blocks mouse ROR gamma transcriptional activity. P51450. Drosophila S2 Gal4-RORgamma UAS-luciferase reporter, 20 h. Potency, µM (doses to about 53.6 µM), without a hit: at the highest dose activity change, negative = inhibition, usual class: inhibitors. 310,000 compounds, 5.4% hits; further: nearly all actives have a fitted effect of over 60% in size
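Schneider cells (Drosophila), stable Gal4 DBD–ROR gamma + UAS-luc; 1 hr cmpd preincubation; Cu2+ induction 700 uM final; 20 hr ambient; luminescence.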
Gal4-VP16 FLuc = counter-screen for ROR gamma inhibitors: Gal4-VP16 reporter | Potency, µM (top dose mostly 53.6 µM), without a hit: top-dose activity, negative = inhibition, usual class: inhibitors | 310,000 compounds, 3.5% hits | AID 2546 | Drosophila S2 Gal4-VP16 UAS-luciferase, luminescence, 20 h;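 further: Gal4-VP16 expression switched on by copper sulfate through the metallothionein promoter; nearly all actives have a fitted effect of over 50% in size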
ALDH1A1 block = inhibitors of human aldehyde dehydrogenase 1A1; Potency, µM (series often up to 75.3 µM), for the others: top-dose activity, negative = inhibition, usual class: inhibitors; AID 1030; P00352; Purified ALDH1A1, NADH fluorescence, propionaldehyde substrate; 220,000 compounds, 7.3% hits; active means well fitted inhibition curve with a large enough effect, not every such curve was filed as active; inconclusive means small, poorly fitted or top-dose-only effect, or another doubt; inactive means no such curve, though single readings can be large or run the other way;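 further: plate controls were no enzyme wells and a reference inhibitor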
Target sequence (P00352 whole entry, looked up): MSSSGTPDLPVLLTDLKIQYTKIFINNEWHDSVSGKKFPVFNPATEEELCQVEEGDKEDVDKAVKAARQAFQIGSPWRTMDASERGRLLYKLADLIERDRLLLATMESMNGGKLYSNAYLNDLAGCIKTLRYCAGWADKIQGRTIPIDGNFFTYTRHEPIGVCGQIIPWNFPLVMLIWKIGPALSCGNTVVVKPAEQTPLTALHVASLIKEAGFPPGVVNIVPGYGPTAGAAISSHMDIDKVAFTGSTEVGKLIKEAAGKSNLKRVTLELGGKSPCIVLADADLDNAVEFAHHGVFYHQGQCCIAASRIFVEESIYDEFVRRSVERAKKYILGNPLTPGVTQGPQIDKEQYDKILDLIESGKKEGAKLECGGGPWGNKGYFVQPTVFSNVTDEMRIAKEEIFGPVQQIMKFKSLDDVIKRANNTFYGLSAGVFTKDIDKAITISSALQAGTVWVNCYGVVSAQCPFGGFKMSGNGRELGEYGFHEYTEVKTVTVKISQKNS
PLK1 PBD block = PLK1 (human) polo-box domain binding inhibition. Potency, µM, for inactives: max response, negative = inhibition, hits mostly inhibitors. 360,000 compounds, 2.8% hits. Plk1 PBD binding of FITC phosphopeptide, fluorescence polarization; further: series mostly up to about 57 µM; nearly all actives have a fitted effect of over 65% in size
The depositor's hits bear a star; ? = inconclusive; . = no result shown; [ ] = another dose, or the depositor's remark. An excerpt weighted towards active compounds, which were near 12% of everything screened. Unless noted, the call rests on the fitted dose curve; in most records, active means well fitted curve in the direction sought with a large enough effect; inconclusive means small, poorly fitted or top-dose-only effect, or another doubt; inactive means no such curve, though single readings can be large; an effect the other way counts as inactive or inconclusive. Unless noted, on the % scale 0 is the no-effect control and ±100 the full control effect; potency means the concentration at half of the fitted maximal effect.

SMILES | Sfp PPTase inh | RORg inh | Gal4-VP16 FLuc | ALDH1A1 block | PLK1 PBD block
O=Nc1c(O)n(Cc2ccc(Cl)cc2)c2ccccc12 | ? | ? | 11µM* | 26% | 2%
NC(=S)N/N=C1\CC(n2nnn(-c3cccc(Cl)c3)c2=S)C2COC1O2 (stereo not drawn) | -13% | 4µM* | ? | -1% | -22%
CCN1C(=NCC(C)C)N[C@@H](c2ccccc2)[C@H](C(=O)OC)[C@H]1C | 22% | -2% | -4% | . | .
CC1(C(=O)Nc2cccc(C#N)c2)CCN1C(=O)c1ccccc1CCc1ccccc1 (stereo not drawn) | . | . | . | . | -5%
[O-]/[N+](=C/c1ccc(F)cc1)c1ccccc1 | ? | -1% | -5% | ? | -22%
C#CCCCO/N=C1/C[C@@H](O)[C@@H](O)[C@@H]2[C@@H]3C(=O)N(c4cccc(Oc5ccccc5)c4)C(=O)[C@H]3CC[C@H]12 | 18% | 12%[10 µM] | -3%[10 µM] | 15%[13.5 µM] | .
CCCC(C)c1nnc(NC(=O)CN2C(=O)c3ccccc3C2=O)s1 (stereo not drawn) | 45µM* | -22% | -5% | 28µM* | 27µM*
COc1ccc(NC(=S)N/N=C/c2cccn2Cc2ccc(F)cc2Cl)cc1 | -6% | 0.79µM* | 2.8µM* | ? | -5%
CN(C)c1ccc(C2C=C(c3ccc(Cl)cc3OC(F)F)Nc3ncnn32)cc1 (stereo not drawn) | -18% | ? | -2% | 20µM* | -8%
c1ccc(-c2nn3c(-c4ccco4)nnc3s2)nc1 | 6% | 17% | -3% | 24µM* | -7%
CC1(Oc2ccc3ccccc3c2)CCN(Cc2ccc(OC(F)(F)F)cc2)C1 (stereo not drawn) | . | . | . | . | 3%
CC1CCC(=C(C#N)C(=O)Nc2cccc(Cl)c2)CC1 (stereo not drawn) | -5% | 8% | 8% | -11% | -9%
C/C(=N/NC(=O)c1nnn(-c2nonc2N)c1CSc1ccc(C)cc1)c1ccncc1 | . | . | . | . | -2%
COc1ccc(NS(=O)(=O)c2ccc(N3CCOCC3)c(NC(=O)c3ccc(OC)cc3)c2)cc1 | 22% | 9% | -6% | 9% | -5%
CCOC(=O)/C(=N/Nc1ccc(Cl)cc1)Sc1nnnn1-c1ccc(C)cc1 | -11% | 6.3µM* | ? | 1% | -7%
CCc1nnc(NC(=O)Nc2ccccc2OC)s1 | 9% | 18% | ? | -1% | -6%
COc1ccc(C(=O)CN2CCN(S(=O)(=O)c3cccc([N+](=O)[O-])c3)CC2)cc1 | 6% | 4% | -4% | 10µM* | 1%
C/C(=N\NC(=S)NCCc1ccccc1)c1ccc(Cl)cc1 | 1% | 3.5µM* | 3.2µM* | ? | 3%
O=C(c1ccccc1)N(Cc1nc2ccccc2c(=O)[nH]1)C1CCCCC1 | -7% | ? | 5% | 3.5µM* | 3%
CCN(CC(=O)Nc1cc(Cl)ccc1C)CC(=O)NC1CC1 | . | . | . | . | 4%
COc1cccc(S(=O)(=O)N(C)C[C@H]2OCc3cnnn3CCCC(=O)N([C@@H](C)CO)C[C@H]2C)c1 | . | . | . | . | -7%
CC1=NN(c2ccccc2)C(=O)/C1=C/c1c(O)n(-c2ccc(F)cc2)[nH]c1=O | -15% | -6% | -17% | 20µM* | ?
COc1ccccc1N1C(=S)N=C(Nc2c(C)cccc2C)C12CCCC2 | 10% | 7.9µM* | ? | 3% | -12%
C/C(=N\Nc1nc2ccccc2[nH]1)c1ccccn1 | 18% | 2.5µM* | -70% | . | .
COc1nc(N/N=C/c2ccc(-c3ccccc3[N+](=O)[O-])o2)nc(N2CCOCC2)n1 | 14µM* | 13% | -20% | 8.9µM* | -27%
SMILES | Sfp PPTase inh | RORg inh | Gal4-VP16 FLuc | ALDH1A1 block | PLK1 PBD block
CC(C)CCn1c(Oc2ccc(Cl)cc2)nc2c1c(=O)n(C)c(=O)n2C | -16% | 10% | -2% | 7.9µM* | -6%
CC(C)CN1CCC2(CC1)CCN(S(=O)(=O)c1ccccc1)CC2 | 25% | 6% | 6% | 10% | .
O=C(N/N=C/c1ccc(OCc2ccccc2)cc1)c1ccncc1 | 14% | 13µM* | -17% | ? | -9%
O=C(Nc1ccccc1C(=O)N1CCN(Cc2ccccc2)CC1)c1ccccc1 | 6% | -6% | -10% | . | -14%
O=C(Nc1nc2ccccc2s1)C1CCCO1 (stereo not drawn) | 11% | -3% | -22% | -7% | -3%
COc1ccc(-n2c(Cc3cccn3C)nnc2SCC(=O)Nc2ccc(C(C)=O)cc2)cc1 | -13% | 1% | -3% | 8.9µM* | -2%
O=C(NC(=S)NC1CCCC1)c1ccccc1 | 21% | 7.1µM* | 10µM* | . | -4%
Cc1ccc(NC(=O)C2=C(O)CCn3c2nc2ccccc23)cc1 | -12% | 4.5µM* | 5.6µM* | 3% | -4%
CC(=O)CSc1nc2ccccc2s1 | 8% | ? | 21% | -15% | 27µM*
O=C(NCc1nnc(SCC(=O)N2CCCC2)o1)c1c(F)cccc1F | 9% | 2% | -6% | . | -2%
COc1ccc(C(C)C)cc1S(=O)(=O)N1CCN(C)CC1 | 2% | 16% | -9% | ? | -16%
Cc1c(Cl)cccc1NC(=S)NC(=O)CCN1C(=O)c2ccccc2C1=O | 11% | 16µM* | ? | ? | -3%
O=C(N/N=C/C(Cl)=C/c1ccc([N+](=O)[O-])cc1)C(=O)Nc1ccc(C(=O)O)cc1 | ? | -3% | 15% | -5% | 30µM*
CCc1nc2ccc(C(=O)NCCc3ccco3)cc2nc1CC | -8% | 0% | -1% | . | -19%
COc1ccccc1C1CC(=O)NC(SCC(=O)Nc2ccccc2)=C1C#N (stereo not drawn) | 11% | ? | 6% | ? | -8%
C=C(C)CSc1nnc2n(N)c(=O)c3ccccc3n12 | 17% | 21% | 10% | -12% | 2%
CCCn1c(SCC(=O)N2c3ccc(F)cc3CCC2C)nnc1-c1ccccn1 (stereo not drawn) | -7% | ? | -6% | ? | 30µM*
O=C(Nc1ccc(Cl)cc1)C1Cc2c(-c3cccc(F)c3)ccnc2O1 (stereo not drawn) | . | . | . | . | 2%
CCCCCCCCN1CC(Cc2cc3ccccc3c3ccccc23)N(c2ccccc2)c2ccccc2C1=O (stereo not drawn) | . | . | . | . | -2%
Cc1ccc(C(=O)CSc2n[nH]c(C)n2)cc1 | 89µM* | -15% | 0% | ? | 30µM*
O=C(c1ccncc1)c1ccc(N2CCN(C3CC(=O)N(Cc4ccccc4)C3=O)CC2)cc1 (stereo not drawn) | -3% | 40% | ? | -11% | 1%
CN(C)CCCN(C(=O)c1ccc(S(=O)(=O)N(C)C)cc1)c1nc2cc3c(cc2s1)OCO3 | -1% | 5% | -3% | -9% | -15%
C/C(=N\NC(=S)Nc1ccccc1C)c1cc2ccccc2o1 | 7% | 1.3µM* | 7.1µM* | . | -3%
NC(N)=NC(N)=Nc1ccc(S(N)(=O)=O)cc1 | . | . | . | 4%[13.5 µM] | .
CCN(C(=O)CN1C(=O)COc2ccc(S(=O)(=O)N3CCCCCC3)cc21)c1cccc(C)c1 | -5% | ? | -7% | . | 24µM*
CCOc1ccc(N/C(C)=C\C(=O)c2ccc3c(c2)OCCO3)cc1 | -2% | -1% | ? | 13µM* | -10%
Cc1ccc(C2C=C(c3ccccc3OC(F)F)Nc3ncnn32)cc1 (stereo not drawn) | -13% | -29% | -4% | ? | -10%
Cc1ccccc1OC1C=CC(c2ccccc2)OC1CO (stereo not drawn) | -7% | 2%[10 µM] | 2%[10 µM] | 0%[13.5 µM] | .

Source: PubChem BioAssay (National Center for Advancing Translational Sciences (NCATS))
